In PubChem BioAssay AID602452 (National Center for Advancing Translational Sciences (NCATS), 2012) one finds OD (growth) data, which are given here for 5 molecules.

Molecules are shown by their SMILES. Activity calls are given as the source filed them. The rule behind the calls is not given here.

One assay can be described thus: qHTS Assay for Inhibitors of Influenza NS1 Protein Function: SAR Using NS1 and pYES strains. The note with it: yeast NS1-expressing strain growth, OD at 60 h; stronger effect = higher value. An excerpt:
Influenza is a world-wide public health problem and emerging forms of the virus have the potential to cause a pandemic of equal or greater magnitude to the outbreaks recorded in 1918, 1957 or 1968. Vaccine development is proceeding and there also exist two classes of anti-influenza compounds. However these therapeutic modalities are neither fully effective nor widely enough available to fulfill global needs. In addition their potential usefulness against newly emergent strains is not known. Efforts are needed to develop novel agents against influenza virus, including broad-spectrum agents. Identification of small molecules that inhibit NS1 function either directly or by interfering with specific cellular pathways may be a key to increasing our defense against the virus.
We have miniaturized and optimized a cell based assay in which NS1 from influenza A is expressed in the budding yeast S. cerevisiae. NS1 is a multi-functional protein that counters the host innate immune response and facilitates viral versus cellular gene expression. Expression of NS1 causes a pronounced slow growth phenotype in yeast due to its intrinsic molecular activities. Small molecules that suppress the slow growth phenotype can be identified by a straightforward growth recovery assay using optical density (OD) as the measurement. The same yeast strain not expressing NS1 was used as positive control in the yeast growth recovery assay.
Hits resulting from the primary screen and other follow-up screens, were tested using the same yeast strain that was used in the primary assay (NS1) but as control, were compared to a strain that lacks NS1 (pYES).
NIH Chemical Genomics Center [NCGC]
NIH Molecular Libraries Probe Centers Network [MLPCN]
Assay Submitter (PI): Daniel Engel, University of Virgina
Strain 9526-6-2 (MATa his3Delta1 leu2Delta0 lys2Delta0 ura3Delta0 pdr1::KanMX4 pdr3::KanMX4) was a gift from Dan Burke. It was derived by tetrad dissection from two parent strains that had been modified by one step gene replacements. The pdr1::KanMX4 was constructed in BY4741 (MATa his3Delta1 leu2Delta0 met15Delta0 ura3Delta0) and the pdr3::KanMX4 was constructed in BY4742 (MATalpha his3Delta1 leu2Delta0 met15Delta0 ura3Delta0). PCR-mediated one-step gene replacements, matings and tetrad dissections were performed as described previously.[i] The strain 9526-6-2/pYES-NS1 was generated by transformation of 9526-6-2 with the plasmid pYES-NS1 and maintained on synthetic complete medium (SC) lacking uracil. For growth experiments and library screening, a single transformed colony was grown overnight, and the cell number was determined by using a Coulter counter (Beckman Coulter Corp.). The cells were diluted to 5 x 10^5 cells/mL in SC lacking uracil and containing raffinose and 2% galactose. A portion of this culture was added to preplated test compounds such that the final dimethyl sulfoxide (DMSO) concentration was 1%. Optical density readings at 600 nm (OD600) were taken using a Thermomax microplate reader (Molecular Devices).
For `COc1cc(-c2c(C#N)c(N)nc3c2c(C)nn3-c2ccc(F)cc2)ccc1O`, the OD (growth) is 0.396 (active).

As for `Cc1nn(-c2ccc(Cl)cc2)c2nc(N)c(C#N)c(-c3ccc(O)c(O)c3)c12`, the OD (growth) is 0.384 (active).

Regarding `Cc1ccc(-n2nc(C)c3c(-c4ccc(O)c(O)c4)c(C#N)c(N)nc32)cc1C`, the OD (growth) is 0.515 (active).

In the case of `COc1cc(-c2ccnc3c2c(C)nn3-c2cccc(C(F)(F)F)c2)ccc1O`, the OD (growth) was 0.366 (active).

Turning to `COc1cc(-c2ccnc3c2c(C)nn3-c2ccc(C(F)(F)F)cc2)ccc1O`, the OD (growth) is 0.46 (active).

The same assay, now with this note: yeast NS1-expressing strain growth, OD at 60 h; measured here: pYES control strain growth; stronger effect = higher value.
`COc1cc(-c2c(C#N)c(N)nc3c2c(C)nn3-c2ccc(F)cc2)ccc1O` had an OD (growth) of 0.591.

The molecule `Cc1nn(-c2ccc(Cl)cc2)c2nc(N)c(C#N)c(-c3ccc(O)c(O)c3)c12` came in with an OD (growth) of 0.572.

`Cc1ccc(-n2nc(C)c3c(-c4ccc(O)c(O)c4)c(C#N)c(N)nc32)cc1C` returned an OD (growth) of 0.536.

As for `COc1cc(-c2ccnc3c2c(C)nn3-c2cccc(C(F)(F)F)c2)ccc1O`, the OD (growth) was determined as 0.551.

`COc1cc(-c2ccnc3c2c(C)nn3-c2ccc(C(F)(F)F)cc2)ccc1O` yielded an OD (growth) of 0.56.
